# CtBP-E1A blk = blocks the CtBP interaction with E1A; 340,000 compounds, 0.49% hits; activity change, % (no concentration beside the values); AlphaScreen GST-E1A/His-CtBP binding, 1536-well; stronger effect = lower value; in the data active = activity change below about -65%; inconclusive = mostly about -30% to -63%; note: % is set by controls: 0 for no effect and ±100 for the full control effect
#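 GST-E1A and His-tagged CtBP (125 nM each as 5X stock) were preincubated with pin-transferred compound for 2 h at 37 °C in the dark, then glutathione donor and nickel acceptor beads were added for 1 h before AlphaScreen reading.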
# G9a inh = G9a (human) methyltransferase inhibition | Q96KQ7 | G9a H3K9 monomethylation, AlphaScreen, 2 h | Potency, µM (highest dose often 102 µM), without a hit: at the highest dose activity, negative = inhibition, actives largely listed as inhibitors | 350,000 compounds, 8.8% hits | AID 504332; note: potency is the fitted concentration of half-maximal effect; % is set by controls: 0 for no effect and ±100 for the full control effect; nearly all actives have a fitted effect of over 75% in size
# Target sequence (Q96KQ7 913-1193 limits assumed): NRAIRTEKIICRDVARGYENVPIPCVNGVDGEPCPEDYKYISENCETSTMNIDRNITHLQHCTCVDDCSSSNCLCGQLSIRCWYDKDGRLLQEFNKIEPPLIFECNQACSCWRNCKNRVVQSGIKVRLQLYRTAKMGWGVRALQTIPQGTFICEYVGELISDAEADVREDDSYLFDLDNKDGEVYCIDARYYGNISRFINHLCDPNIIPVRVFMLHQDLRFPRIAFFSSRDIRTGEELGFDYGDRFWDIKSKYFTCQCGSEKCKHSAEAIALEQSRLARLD
#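 G9a (20 nM) preincubated 15 min RT with compounds, then 500 nM biotinylated H3K9 peptide and 20 uM SAM added; 2 h RT reaction. Monomethyl-H3K9 product detected by AlphaScreen with anti-H3K9me1 antibody, streptavidin donor and anti-rabbit IgG acceptor beads.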
# HP1b chromo inh = blocks HP1-beta chromodomain binding to methylated histone tails. P83916. AlphaScreen HP1-beta / biotin-H3K9me3 peptide binding. Potency, µM (highest dose often 114 µM), inactives show at the top dose activity change, negative = inhibition, hits mostly inhibitors. 390,000 compounds, 0.56% hits. AID 540317; note: potency is the fitted concentration of half-maximal effect; nearly all actives have a fitted effect of over 70% in size
# Target sequence (P83916 whole entry, looked up): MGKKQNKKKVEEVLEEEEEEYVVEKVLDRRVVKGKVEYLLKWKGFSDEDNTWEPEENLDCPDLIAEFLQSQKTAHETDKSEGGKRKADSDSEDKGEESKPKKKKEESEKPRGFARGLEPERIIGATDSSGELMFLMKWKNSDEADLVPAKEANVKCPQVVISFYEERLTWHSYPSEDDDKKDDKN
#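 AlphaScreen: HP1-beta (50 nM) preformed 30 min with biotin-H3(1-18)K9me3 peptide (50 nM) in PBS pH 7.4, 0.01% Tween-20. Compound added for 30 min at RT, then streptavidin donor/nickel chelate acceptor beads (10 ug/mL) for 30 min.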
# BAZ2B inh = blocks human BAZ2B | Potency, µM (doses to about 114 µM), without a hit: at the highest dose activity change, negative = inhibition, hits mostly inhibitors | Q9UIF8 | AlphaScreen BAZ2B-H3K14Ac peptide displacement | 360,000 compounds, 4.4% hits; note: potency is the fitted concentration of half-maximal effect; % is set by controls: 0 for no effect and ±100 for the full control effect; nearly all actives have a fitted effect of over 60% in size
#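 AlphaScreen displacement: compounds (up to 110uM) incubated 30 min at room temperature with a preformed 50 nM BAZ2B/50 nM biotinylated H3K14Ac peptide complex in PBS pH 7.4 with Tween-20. Donor and acceptor beads at 10 ug/mL final added, 20 min light-protected before reading.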
# JMJD2A Tudor = inhibitors of human JMJD2A Tudor domain. O75164. AlphaScreen JMJD2A-Tudor / H3K4me3 peptide binding. Potency, µM (doses to about 114 µM), inactives show at the highest dose activity change, negative = inhibition, actives largely listed as inhibitors. 390,000 compounds, 4.4% hits. AID 504339; note: potency is the fitted concentration of half-maximal effect; % is set by controls: 0 for no effect and ±100 for the full control effect; nearly all actives have a fitted effect of over 50% in size
# Six1-Eya2 blk = Six1/Eya2 interaction inhibition; Q15475+O00167; AlphaScreen GST-Six1/His-Eya2 binding, biochemical; stronger effect = lower value; activity change, % (no concentration beside the values); 360,000 compounds, 0.56% hits; AID 651725; in the data active = activity change below about -65%; inconclusive = mostly about -30% to -63%; note: % is set by controls: 0 for no effect and ±100 for the full control effect
#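 Homogeneous AlphaScreen proximity assay pairing GST-Six1 with His-tagged Eya2 (added as 5X mix: 250 nM and 500 nM) in 50 mM Tris pH 8.0, 300 mM NaCl, 1 mM TCEP. Glutathione donor and nickel acceptor beads; 1 h, 37 °C, dark.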
# * marks the source's active call; other numbers are inactive results; ? = inconclusive; . = no result given; ! = a repeat was not active; [ ] = another dose, or the depositor's remark. Hits are enriched below; roughly 10% of the tested compounds scored in any of these assays. Unless noted, calls come from the whole dose curve; as a rule, active = well fitted inhibition curve with a large enough effect; inconclusive = small, poorly fitted or top-dose-only effect; inactive = no such curve, though single readings can be large or run the other way.
SMILES,CtBP-E1A blk,G9a inh,HP1b chromo inh,BAZ2B inh,JMJD2A Tudor,Six1-Eya2 blk
CCC(C)(C)n1nnnc1C(c1cc(OC)c(OC)c(OC)c1)N1CCN(c2ccccc2)CC1 (stereo not drawn),14,6%[2.33 µM],17%,-21%,-7%,7
COc1ccc(Cl)cc1-c1n[nH]c(=S)o1,-1,?,29%,-5%,-29%,16
CC(=O)OCCn1c(C)[n+](CCOC(C)=O)c2cc(Cl)c(Cl)cc21,6,50µM*,15%,-1%,-9%,0
CCN(CC)CCNC(=O)c1ccc(NC(=O)Cc2ccc(OC)c(S(=O)(=O)N3CCOCC3)c2)cc1,-8,.,31%,.,-8%,0
CC(C)=C1C2CCC1C(C(=O)Nc1cc(C)cc(C)c1)C2C(=O)O (stereo not drawn),-24,40µM*,43%,-31%,1%,13
O=C(CN1C(=O)C2C3C=CC(C3)C2C1=O)Nc1nc2ccccc2[nH]1 (stereo not drawn),4,79µM*,6%,-35%,11µM*,-3
COc1cc2ccccc2cc1C(=O)Nc1cccc(-c2nc3cc(C)c(C)cc3o2)c1C,.,3.2µM*,10%,2%,7%,.
Cn1nnnc1NN=Cc1ccccc1,-14,.,.,.,.,-11
COc1ccc(CCNc2ccc(C)cc2)cc1,-7,?,?,?,40µM*,-28
O=C(NCCc1cscn1)C1CCC(=O)N(Cc2ccc(Cl)cc2)C1 (stereo not drawn),0,71µM*,14%,-19%,-16%,5
O=C(NN1S(=O)(=O)c2ccccc2S1(=O)=O)c1ccc(Br)cc1,-2,?,65%,50µM*,-12%,7
O=C(Oc1ccc2ccc(=O)oc2c1)c1ccc([N+](=O)[O-])cc1,4,.,40%,-17%,-14%,-19
CCCCS(=O)(=O)c1oc(-c2ccc(F)cc2)nc1S(=O)(=O)c1ccccc1,.,?,54%,-1%,-5%,.
C=CCn1c(O)c(N=NC(=O)CNC(=O)/C=C/c2ccco2)c2ccccc21,-6,50µM*,-11%,?,?,-12
Cc1ccccc1NC(=O)CC1C(=O)Nc2ccccc2N1CC(=O)N(C)C1CCS(=O)(=O)C1 (stereo not drawn),1,18%[12.7 µM],37%,10%,-20%,1
Cc1cccc(NC(=O)COc2cccc3c2CCNC3=O)c1,-5,.,.,.,.,-4
CCOC(=O)c1c(-c2ccc(C)cc2)csc1NC(=O)c1cc(=O)c2cc(C)ccc2o1,.,?,?,?,56µM*,.
COc1ccc(C2=Nc3ccccc3N(CC(=O)Nc3cccc(C(C)=O)c3)C(=O)C2)cc1,.,6%[59 µM],70%,6%,?,.
S=C1NNC2(NN1)C1CC3CC(C1)CC2C3,-6,8.9µM*,22%,-31%,?,-8
CCOc1cc(/C=C2/C(=O)NN(c3cccc(Cl)c3)C2=O)ccc1O,10,32µM*,-18%,35µM*,?,13
COc1ccnc(CSC(N)=Nc2ccc(F)cc2)c1,?,7.1µM*,-11%,50µM*,22µM*,?
COc1ccc2[nH]c(=O)c(CNc3ccccc3OC)cc2c1,-7,35µM*,-15%,?,?,-6
COCCNCC(=O)Nc1ccc(OC(F)(F)F)cc1,2,22µM*,?,50µM*,0.79µM*,7
CN(C)c1ccc(NC(=O)CSC2=Nc3ccccc3C3=NC(CC(=O)NCc4ccccc4)C(=O)N23)cc1 (stereo not drawn),.,1.6µM*,10%,-36%,?,.
CCc1cc[n+](-c2nc([O-])sc2C=O)cc1,0,?,31%,-35%,-18%[11.4 µM],-5
SMILES,CtBP-E1A blk,G9a inh,HP1b chromo inh,BAZ2B inh,JMJD2A Tudor,Six1-Eya2 blk
Cc1cnc2ccc(F)cc2c1,2,.,.,.,.,21
COC(=O)CCCC1=CC2=CC(=O)C(C)(OC(=O)CCc3ccccc3)C(=O)C2=CO1 (stereo not drawn),-13,-36%[59 µM],-22%,56µM*,79µM*,-15
O=C1CC(c2ccc(Cl)cc2)CC(=O)C1CS(=O)(=O)c1ccccc1 (stereo not drawn),.,4µM*,-25%,79µM*,-16%[11.4 µM],-1
c1ccc(Nc2nc(-c3cccnc3)cs2)nc1,-1,-27%[0.0925 µM],13%,-3%,-14%,5
COc1ccc(S(=O)(=O)n2nc(OC(=O)c3ccco3)cc2N)cc1,5,?,36%,-33%,-34%,-1
Cc1cc(C)c(S(=O)(=O)c2ccccc2)c(OC(=O)c2c(Cl)cccc2Cl)n1,-3,19%[59 µM],13%,2%,-16%,-6
Cc1ccc(-c2nc3ccccc3c(=O)n2N)cc1,.,8%,37%,-20%,4%,7
O=c1c2cn[nH]c2[nH]c(=S)n1-c1cccc2ccccc12,-3,50µM*,14%,-8%,-34%,-3
Cc1ccccc1Cn1c(CN2CCc3ccccc3C2)nc2c1c(=O)n(C)c(=O)n2C,-3,?,-25%,-3%,?,-2
O=C1N/C(=N\S(=O)(=O)Cc2ccccc2)S/C1=C/c1cc([N+](=O)[O-])ccc1O,.,40µM*,13%,-32%,-27%,-12
CCN(CC)CCC(c1cc(OC)c(OC)c(OC)c1)c1c(OC)cc(OC)c2ccc(=O)oc12 (stereo not drawn),?,19%[12.7 µM],15%,4%,-28%,-20
O=C(O)CSc1c2c(nc3cc(C(=O)Nc4ccc(F)c(Cl)c4)ccc13)CCC2,.,-33%[59 µM],-1%,79µM*,?,.
CCN(CC)C(=O)C1=C(C)N(CCCOC)C(=O)C(CC(=O)NC(c2ccccc2)c2ccccc2)C1 (stereo not drawn),-3,.,.,.,.,3
CC(C)C[C@@H](CNCC(=O)[C@H](C)NC(=O)c1[nH]cnc1C(=O)N[C@@H](C)CN)NC(=O)c1nc[nH]c1C(=O)N[C@@H](CC(=O)O)C(=O)O,-14,.,?,.,79µM*,-5
CC12CCC(C(=O)N(CC(O)CN3CCCCCC3)C1=O)C2(C)C (stereo not drawn),6,22%[59 µM],51%,2%,-11%,3
COC(=O)c1ccc(CNC(=O)COC(=O)c2cc(Cl)nc(Cl)c2)cc1,-6,50µM*,24%,-4%,-8%,-8
Cc1ccc(NC(=O)NC2=NN(c3ccccc3)C(=O)/C2=C2/CCCN2C)cc1,8,-46%,39%,2%,-7%,4
COc1ccc(Cl)cc1NC(=O)NC(C)C,.,?,63%,-20%,3%,1
CC1Cc2ccccc2N1CC(=O)Nc1cccc(S(N)(=O)=O)c1 (stereo not drawn),-2,0%,-1%,-12%,-22%,7
CC1=C(C(=O)OCc2ccccc2)C(c2ccc([N+](=O)[O-])cc2)NC(=O)N1CCCC(=O)O (stereo not drawn),-1,45µM*,43%,-7%,-13%,-6
COc1ccc(NC(=O)CSC2=Nc3ccccc3C3=NC(CCC(=O)NCc4ccc(F)cc4)C(=O)N23)cc1Cl (stereo not drawn),.,-8%[59 µM],18%,-13%,-17%,.
CN=Cc1sc2ccccc2c1O,3,50µM*,14%,-37%,-23%,0
CC(=O)N(C1=C(N2CCOCC2)C(=O)c2ccccc2C1=O)c1ccc(C(=O)O)cc1,.,40µM*,37%,-37%,-20%,3
Cc1nn2c(-c3ccncc3)ccnc2c1Br,-15,38%,23%,-9%,-7%,-9
